Source: PubChem
Tau fibril ThT: blocks human tau fibril formation measured by thioflavin T; P10636; recombinant tau K18 P301L, heparin-induced fibrillization, ThT fluorescence; Potency, µM (top dose mostly 57.4 µM), actives largely listed as inhibitors; hit rate 2.1% among 270,000; AID 1460; active = well fitted curve in the direction sought with a large enough effect; inconclusive = small, poorly fitted or top-dose-only effect, or another doubt; inactive = no such curve, though single readings can be large; an effect the other way counts as inactive or inconclusive; also: nearly all actives have a fitted effect of over 55% in size
Target sequence (P10636 561-689 P618L limits assumed): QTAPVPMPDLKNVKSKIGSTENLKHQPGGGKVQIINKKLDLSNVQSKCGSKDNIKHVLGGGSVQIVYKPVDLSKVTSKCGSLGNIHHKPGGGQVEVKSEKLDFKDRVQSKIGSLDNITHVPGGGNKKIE
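Fibril formation assay: tau K18 P301L at 15 uM with trace Alexa 594 label, heparin inducer 20 uM, pH 7 sodium acetate buffer, 37 C for 6 hr; endpoint ThT signal.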
HPGD block: blocks human HPGD enzyme activity | AID 894 | purified HPGD, NADH fluorescence kinetic, PGE2 substrate | Potency, µM, most hits filed as inhibitors | P15428 | hit rate 4.3% among 150,000
Target sequence (P15428 whole entry, looked up): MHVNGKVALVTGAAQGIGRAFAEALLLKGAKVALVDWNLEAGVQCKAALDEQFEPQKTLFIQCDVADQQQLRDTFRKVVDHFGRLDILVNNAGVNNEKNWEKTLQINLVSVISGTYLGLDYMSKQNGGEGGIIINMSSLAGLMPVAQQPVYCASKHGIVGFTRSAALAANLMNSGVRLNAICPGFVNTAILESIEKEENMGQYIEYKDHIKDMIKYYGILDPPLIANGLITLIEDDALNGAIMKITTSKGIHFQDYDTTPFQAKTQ
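20 nM HPGD preincubated 15 min at room temperature with compound in 50 mM Tris-HCl pH 8, 0.01% Tween 20. Started with 1 mM NAD+ and 30 uM prostaglandin E2; NADH fluorescence (360/450 nm) read 5 times over 30-s intervals, last minus first.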
Tau fluor counter: counter-screen for tau fibril formation inhibitors; tau K18 P301L Alexa594 fluorescence, heparin fibrillization; Potency, µM (series often up to 57.7 µM); hit rate 0.93% among 280,000; active = well fitted curve in the direction sought with a large enough effect; inconclusive = small, poorly fitted or top-dose-only effect, or another doubt; inactive = no such curve, though single readings can be large; an effect the other way counts as inactive or inconclusive; also: nearly all actives have a fitted effect of over 55% in size
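Human tau K18 P301L (15 uM unlabeled, 0.24 uM Alexa 594-labeled) in 100 mM sodium acetate pH 7 with 20 uM heparin, 6 hr at 37 C. ThT 30 uM added, 1 hr ambient; Alexa 594 FP and total fluorescence read at 555/632 nm.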
Tau FP inhib: tau fibrillization inhibition (FP). AID 1468. hit rate 0.39% among 280,000. Potency, µM (top dose mostly 57.7 µM), actives largely listed as inhibitors. P10636. K18 P301L tau heparin fibrillization, Alexa594 FP, 6 h; active = well fitted curve in the direction sought with a large enough effect; inconclusive = small, poorly fitted or top-dose-only effect, or another doubt; inactive = no such curve, though single readings can be large; an effect the other way counts as inactive or inconclusive; also: nearly all actives have a fitted effect of over 55% in size
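Read-out: fluorescence polarization of Alexa 594-labeled tau (0.24 uM), 555 nm excitation, 632 nm emission. Mixtures held 15 uM unlabeled K18 P301L, compound and 20 uM heparin, pH 7 acetate buffer, incubated 6 hr at 37 C.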
JMJD2E inh: blocks human JMJD2E demethylase activity. AID 2147. B2RXH2. Potency, µM (top dose mostly 57.1 µM), hits mostly inhibitors. JMJD2E catalytic domain, FDH-coupled NADH fluorescence (FDH is formaldehyde dehydrogenase). hit rate 1.6% among 230,000; also: nearly all actives have a fitted effect of over 50% in size
ALDH1A1 inh: inhibitors of human aldehyde dehydrogenase 1A1; Potency, µM (doses to about 75.3 µM), most hits filed as inhibitors; hit rate 7.3% among 220,000; P00352; Purified ALDH1A1, NADH fluorescence, propionaldehyde substrate
Large screens that a line does not name were inactive; [ ] = remark or other dose. The list is not random: actives were taken first. Their share in the collection is about 9.9%. Unless noted, calls follow the shape of the dose curve; as a rule, active = well fitted inhibition curve with a large enough effect (not every such curve was filed as active); inconclusive = small, poorly fitted or top-dose-only effect, or another doubt; inactive = no such curve, though single readings can be large or run the other way.

COC(=O)C1=C(C(=O)OC)SC(=C2C(=S)C(C)(C)N(C(=O)CC(C)C)c3ccccc32)S1	Tau fibril ThT 1.1µM, Tau fluor counter inconclusive, Tau FP inhib inconclusive
COc1ccc(NS(=O)(=O)c2ccc3oc(SC4CCOC4=O)nc3c2)cc1 (stereo unspecified)	HPGD block 32µM, ALDH1A1 inh 0.56µM
CCOC(=O)c1c(-c2ccc(C)cc2)csc1NC(=O)c1cc(=O)c2cc(C)ccc2o1	Tau fibril ThT 25.1µM, Tau FP inhib inconclusive (no result: HPGD block, JMJD2E inh, ALDH1A1 inh)
CCOc1ccc(-c2nc(=S)[nH][nH]2)cc1	HPGD block inconclusive, JMJD2E inh inconclusive, ALDH1A1 inh 25µM
COc1ccc(N2C(=O)CC(N3CCN(C4CCc5ccccc5C4)CC3)C2=O)cc1 (stereo unspecified)	ALDH1A1 inh inconclusive
Cc1ccc(S(=O)(=O)NCCCC(=O)C=[N+]=[N-])cc1	ALDH1A1 inh 13µM
COc1cc2oc(-c3ccccc3)cc(=O)c2cc1OC	HPGD block inconclusive, JMJD2E inh inconclusive, ALDH1A1 inh inconclusive
Cc1cc(C)c(-n2c(SCCS(=O)(=O)c3ccc(F)cc3)n[nH]c2=O)c(C)c1	ALDH1A1 inh 14.1µM (no result: HPGD block)
c1ccc(-c2noc(CSc3nnnn3C3CCCCC3)n2)cc1	ALDH1A1 inh 3.2µM
Cc1ccc(C(=O)Nc2cccc(-c3nc4cccnc4s3)c2C)cc1	Tau fibril ThT inconclusive (no result: HPGD block, JMJD2E inh, ALDH1A1 inh)
CC(C)(C)N(Cc1ccccc1)C(=O)COC(=O)Cn1cnc2ccccc2c1=O	none (no result: HPGD block)
Cc1csc(NC(=O)c2cc(C)nc3ccccc23)n1	none (no result: HPGD block)
CCOCCCNC(=O)c1c[nH]c2ccc(S(=O)(=O)Nc3cccc(OC)c3)cc2c1=O	HPGD block inconclusive, ALDH1A1 inh inconclusive
CCOc1cccc2cc(C(=O)N3CCc4ccccc4C3)c(=O)oc12	HPGD block 4.5µM, JMJD2E inh inconclusive
CCCCn1cnc2c(SC)ncnc21	none (no result: Tau fibril ThT, Tau fluor counter, Tau FP inhib, JMJD2E inh)
COc1ccc(CNS(=O)(=O)c2ccc(F)c(C(=O)Nc3c(C)cc(C)cc3C)c2)cc1	none (no result: HPGD block, JMJD2E inh, ALDH1A1 inh)
CN1/C(=C\C(=O)c2ccco2)C(C)(C)c2ccccc21	Tau fibril ThT inconclusive, ALDH1A1 inh inconclusive
Cc1ccc(NC(=S)NCC(C)C)cc1	none
CCCn1c(SCC(=O)Nc2nonc2C)nnc1-c1ccoc1C	none
O=S(c1ccc2ccccc2c1)c1cnns1 (stereo unspecified)	Tau fibril ThT inconclusive, ALDH1A1 inh inconclusive
CN1C(=O)C2C(c3ccc(N(C)C)cc3)=NN(Cc3ccccc3)C2C1=O (stereo unspecified)	Tau fibril ThT inconclusive, Tau fluor counter inconclusive, ALDH1A1 inh inconclusive (no result: HPGD block)
CCCCNC(=O)/C=C1\Sc2ccccc2NC1=O	HPGD block 17.8µM, JMJD2E inh inconclusive
O=C(CSc1nnc(-c2ccccc2Br)o1)N1CCN(C(=O)c2ccco2)CC1	HPGD block 28µM, ALDH1A1 inh 8.9µM
O=C(CSc1ccc(F)cc1)N1CCN(S(=O)(=O)c2ccccc2)CC1	ALDH1A1 inh 2.8µM (no result: HPGD block)
COc1cc2c(cc1OC)C1=C(C#N)CCC(=NC(=O)c3ccc(Cl)cc3)N1CC2	HPGD block 14µM
COc1ccccc1/C=C1\Cc2ccccc2C1=O	Tau fibril ThT inconclusive, JMJD2E inh inconclusive (no result: HPGD block)
COc1ccc(CN(N=O)C2CC(=O)N(c3ccc(OC)cc3)C2=O)cc1 (stereo unspecified)	none (no result: HPGD block, ALDH1A1 inh)
CC1CCC2C(=O)N(c3ccc(S(=O)(=O)c4ccccc4)cc3)C(=O)C2C1 (stereo unspecified)	none
COc1ccc2[nH]c(=S)[nH]c2c1	HPGD block 28µM
CCN(c1ccccc1)S(=O)(=O)c1ccc(F)c(C(=O)Nc2ccc(C)cc2)c1	none (no result: HPGD block, JMJD2E inh, ALDH1A1 inh)
CCC/C=C(\CCC)C(NS(=O)(=O)c1ccc(Cl)cc1)c1ccc(C(=O)OC)cc1 (stereo unspecified)	ALDH1A1 inh inconclusive
COc1ccc(-c2nc(S(=O)(=O)c3ccccc3)c(N3CCOCC3)o2)cc1	ALDH1A1 inh 22µM
COc1ccccc1N1CCN(S(=O)(=O)c2ccc3c(c2)CCCN3C(C)=O)CC1	none (no result: HPGD block, JMJD2E inh, ALDH1A1 inh)
COc1ccc(CNC(=O)c2cc(-c3ccc(C)c(C)c3)n[nH]2)cc1	Tau FP inhib inconclusive (no result: HPGD block, JMJD2E inh, ALDH1A1 inh)
O=C(Nc1ccc(Br)cc1F)c1cc2nc(-c3ccco3)cc(C(F)(F)Cl)n2n1	none (no result: HPGD block, JMJD2E inh, ALDH1A1 inh)
COc1cc(NC(=O)N2CCC3(CC2)Nc2cc(F)ccc2-n2cccc23)cc(OC)c1OC	Tau fluor counter 12.6µM[quencher], Tau FP inhib inconclusive (no result: HPGD block, JMJD2E inh, ALDH1A1 inh)
O=S(=O)(NCCSc1ccc(Cl)cc1)c1ccc2c(c1)OCCO2	Tau fluor counter inconclusive, ALDH1A1 inh 14µM
COc1ccc(CC(=O)Nn2c(-c3ccccc3)nc3ccccc3c2=O)cc1	ALDH1A1 inh 1µM
Cc1cc(C(=O)N/N=C2\CC(=O)c3ccccc32)c(C)n1-c1ccccc1	Tau fibril ThT inconclusive (no result: HPGD block)
CCOC(=O)c1cc(S(=O)(=O)Nc2cc(C)c(Cl)cc2OC)[nH]n1	none (no result: HPGD block, JMJD2E inh, ALDH1A1 inh)
Cc1c(C(C)(C)C)c(C=S)n2ccccc12	Tau fibril ThT inconclusive, ALDH1A1 inh 22µM
Cn1ccnc1C(=O)c1ccc(NN)c([N+](=O)[O-])c1	Tau fibril ThT 22µM, Tau fluor counter inconclusive, ALDH1A1 inh inconclusive (no result: HPGD block)
COc1ccc(/C=C/C(=O)c2nc3ccccc3n2CC(=O)c2ccc(OC)cc2)cc1	Tau fibril ThT inconclusive, JMJD2E inh inconclusive, ALDH1A1 inh 16µM
